PubChem BioAssay AID488969 (Vanderbilt High Throughput Screening Facility, 2010)
Whole data set: some 110,000 compounds, median “z-score” near -0.1, cut for the highest 2% near 2. Shown is part of a subset that was picked to be rich in the highest values. Active and inactive are the calls of the source.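 How the source made its calls: active means z-score in the third read window above 3 or below -3; inactive means the rest.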

What follows are compounds tested against Metabotropic glutamate receptor 8 (Rattus norvegicus) (UniProt P70579) (assay: mGluR8 Gi/Go-coupled signaling modulation – cell-based, rat, thallium flux, HTS, primary screen (AID 488969)). Settings: HEK293 rat mGluR8, GIRK (G protein-gated inwardly rectifying potassium channel) thallium flux, FluoZin2; at 10 µM; stronger effect = higher value; submaximal glutamate (EC20) added with thallium.
Chain of Metabotropic glutamate receptor 8 (Rattus norvegicus) (P70579 whole entry, looked up): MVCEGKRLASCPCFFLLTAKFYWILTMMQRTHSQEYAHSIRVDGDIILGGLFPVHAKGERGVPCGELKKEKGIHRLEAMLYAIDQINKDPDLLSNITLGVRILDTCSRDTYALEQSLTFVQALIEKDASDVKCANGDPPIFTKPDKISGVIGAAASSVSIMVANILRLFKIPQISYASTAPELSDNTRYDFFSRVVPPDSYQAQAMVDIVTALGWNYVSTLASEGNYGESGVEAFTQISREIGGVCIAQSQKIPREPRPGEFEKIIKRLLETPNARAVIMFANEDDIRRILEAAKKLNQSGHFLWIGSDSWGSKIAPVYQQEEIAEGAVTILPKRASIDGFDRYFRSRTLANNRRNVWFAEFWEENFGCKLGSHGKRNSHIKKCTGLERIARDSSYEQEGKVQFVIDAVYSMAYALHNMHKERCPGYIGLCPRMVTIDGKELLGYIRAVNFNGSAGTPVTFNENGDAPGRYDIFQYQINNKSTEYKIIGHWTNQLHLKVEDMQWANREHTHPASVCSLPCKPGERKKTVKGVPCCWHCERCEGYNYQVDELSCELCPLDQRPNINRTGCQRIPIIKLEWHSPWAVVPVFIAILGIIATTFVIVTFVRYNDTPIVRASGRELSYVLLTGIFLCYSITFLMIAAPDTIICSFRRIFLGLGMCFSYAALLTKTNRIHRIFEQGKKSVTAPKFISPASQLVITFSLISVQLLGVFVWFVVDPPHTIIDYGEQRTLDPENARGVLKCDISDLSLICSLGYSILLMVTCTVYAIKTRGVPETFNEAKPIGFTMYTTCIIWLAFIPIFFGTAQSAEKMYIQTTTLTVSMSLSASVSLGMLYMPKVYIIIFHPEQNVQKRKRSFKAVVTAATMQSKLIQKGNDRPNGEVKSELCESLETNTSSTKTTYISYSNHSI

Row | SMILES | z-score
1 | COc1ccc(-c2nnc(-c3cccs3)o2)cc1OC | -0.0864
2 | COc1ccc(/C(O)=C/C(=O)C(=O)NNC(=O)C(O)(c2ccccc2)c2ccccc2)cc1 | -0.343
3 | NC(=O)CSc1ncnc2c1cnn2Cc1ccccc1 | 4.34 (active)
4 | Brc1ccc(-c2nnc3c4ccccc4nc(N4CCOCC4)n23)cc1 | 4.42 (active)
5 | COc1ccc(S(=O)(=O)N(CCc2ccccc2)CC(=O)N/N=C/c2ccc3c(c2)OCO3)cc1 | -0.0021
6 | COc1ccc2cc(C(=O)NCCO)sc(=O)c2c1OC | -0.297
7 | Cc1ccc(/C=C(\C#N)C(=O)Nc2c(C)cccc2C)s1 | -0.0444
8 | COc1ccc(CNC(=O)C2CCN(c3nccs3)CC2)cc1 | -0.318
9 | CCOC(=O)N1CCN(C(=O)c2cc3cc(Br)ccc3oc2=O)CC1 | -0.271
10 | c1ccc2sc(C3CCN(Cc4nnnn4Cc4ccc5c(c4)OCO5)CC3)nc2c1 | 0.227
11 | O=c1c2ccccc2nc(CSc2ncnc3nc[nH]c23)n1-c1cccc(C(F)(F)F)c1 | -0.256
12 | Cc1ccccc1/C=c1\s/c(=C\C(=O)C(C)(C)C)[nH]c1=O | 5.84 (active)
13 | CC1=CC(C)(C)Nc2ccc(OC(=O)CN3C(=O)C4CCCCC4C3=O)cc21 (configuration not stated) | 1.08
14 | Cc1cc(=O)[nH]c(N/N=C/c2cccs2)n1 | -0.0197
15 | O=C(O/N=C/c1ccc2c(c1)OCO2)c1ccccc1Cl | 0.0816
16 | O=C(Nc1ccc(Cl)cc1)Nc1ccccc1C(=O)NCc1ccco1 | -0.534
17 | Cc1cccc(-c2noc(CCCC(=O)N3CCOCC3)n2)c1 | -0.139
18 | O=c1[nH]c2cccnc2n1Cc1ccccc1 | -0.166
19 | COCCNC(=O)c1cc(-c2ccc3c(c2)OCO3)on1 | 0.152

Row | SMILES | z-score
20 | CC1(C)CC(=O)c2cn3nc(C(F)(F)F)nc3nc2C1 | -0.129
21 | Cc1ccc(C)c(NC(=S)NNC(=O)c2csc(C(C)C)c2)c1 | 12 (active)
22 | C/C(=N\NC(=S)NCc1ccccc1)c1ccc(Cl)cc1 | 0.101
23 | Clc1ccc2c(c1)C(N1CCNCC1)Cc1ccccc1S2 (configuration not stated) | 3.92 (active)
24 | COC(=O)C1CCN(S(C)(=O)=O)CC1 | -0.211
25 | Cc1cc(OCC(=O)O)c2ccccc2n1 | -0.146
26 | CNC(=S)N/N=C/c1ccc2c(c1)OCCO2 | 0.205
27 | Nc1nc(Nc2ccccc2)nc(NCc2ccco2)c1[N+](=O)[O-] | 4.24 (active)
28 | Cc1ccc(/C=N\NC(=O)c2cc([N+](=O)[O-])cc([N+](=O)[O-])c2)o1 | 4.57 (active)
29 | Cc1ccc(-c2nc3cnccn3c2Nc2ccccc2)o1 | -0.467
30 | CC(=O)Nc1nnc(C)s1 | 3.66 (active)
31 | CCCCNc1c2c3c(cccc3n(C)c1=O)C(=O)c1ccccc1-2 | 16.2 (active)
32 | CC1CCN(c2oc(-c3cccc4ccccc34)nc2C#N)CC1 | 0.305
33 | Cc1noc(/C=C/N(C)C)c1S(=O)(=O)N1CCCC(C(=O)NCc2ccc(Cl)cc2)C1 (configuration not stated) | -0.29
34 | COc1cc(CNc2ccc(N3CCCC3)cc2)ccc1OCc1ccccc1F | -0.289
35 | Cc1onc(-c2ccccc2Cl)c1C(=O)N1CCc2ccccc2C1 | -0.95
36 | CCCCCCCC1CC(CSC(=N)N)OC1=O (configuration not stated) | 5.96 (active)
37 | Brc1ccc(N=C/C=C/C=C/Nc2ccc(Br)cc2)cc1 | 0.151
38 | Cc1cc(OCC(=O)NCC(C)C)cc(C)c1Br | -0.137

Row | SMILES | z-score
39 | CCOc1ccc(CCNC(=O)C2CCN(C(=O)N(C)C)CC2)cc1OCC | 0.862
40 | CSc1nc(C)cc(OCC(=O)N2CCOCC2)n1 | 0.387
41 | O=C(Nc1cccc(Cl)c1)Nc1nccs1 | 10.2 (active)
42 | CCOc1cc(N2CCOCC2)c(OCC)cc1NC(=O)Cc1cccc2ccccc12 | -0.178
43 | CNC(=O)c1sc(-c2ccccc2)nc1C | -0.396
44 | COc1ccccc1C(=O)NNC(=O)c1ccc(F)cc1 | 0.0416
45 | O=C(c1cnn2c(C(F)(F)F)cc(-c3ccco3)nc12)N1CCCc2ccccc21 | -0.976
46 | CC(C)COC(=O)CNc1n[nH]c(=S)[nH]c1=O | 1.98
47 | Cc1ccc(OC(=S)Nc2ccc(O)cc2)cc1 | 0.0849
48 | CCOC(=O)c1ccc(NC(=O)c2ccccc2)cc1 | -0.0754
49 | COc1ccc(C(C)=O)cc1COC(=O)Cc1n[nH]c(=O)c2ccccc12 | -0.504
50 | C=CCn1c(SCC(=O)Nc2sccc2C(N)=O)nc2ccccc2c1=O | -0.59
51 | COc1ccc(CC(=O)NNC(=O)CSc2nnc(Cc3ccc(OC)cc3)n2-c2ccccc2)cc1 | -0.277
52 | CCCCn1c(SCC(N)=O)nc2c(sc3ccccc32)c1=O | 3.23 (active)
53 | COc1ccc(C(=O)NN=C(Cc2ccccc2)Cc2ccccc2)cc1OC | -0.165
54 | CC1CCN(C(=O)Cn2c(=O)n(Cc3ccc4c(c3)OCO4)c(=O)c3ccccc32)CC1 | -1.65
55 | COc1ccc(OCC(=O)N2CCN(c3nnc(-c4ccccc4)c4ccccc34)CC2)cc1 | 0.267
56 | CCc1nc(SCC(=O)Nc2c(C)nn(C)c2C)c2cnn(-c3ccccc3)c2n1 | -0.873
57 | Cn1c(=O)c(C(=S)NC(=O)C2CC2)c(N)n(Cc2ccccc2)c1=O | 0.362
